Screening results as filed in PubChem.
Bst PK mod: modulators of Bacillus stearothermophilus pyruvate kinase; Potency, µM; hit rate 1.2% among 51,000; purified pyruvate kinase, luminescence ATP production; ribose 5-phosphate activator present at AC10; in the data active = potency below about 11 µM; inconclusive = mostly about 12 µM to 25 µM;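 the screen sought inhibitors and activators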;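 also: scaled between full activation by ribose 5 phosphate and full inhibition by luteolin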
Luciferase inh: blocks Photinus pyralis firefly luciferase activity; P08659; purified firefly luciferase, luminescence, 8 min; Potency, µM (doses to about 57.1 µM), without a hit: top-dose activity change, negative = inhibition, actives largely listed as inhibitors; hit rate 2.2% among 72,000; AID 411; active = well fitted inhibition curve with a large enough effect; inconclusive = small, poorly fitted or top-dose-only effect; also: nearly all actives have a fitted effect of over 40% in size
Target sequence (P08659 whole entry, looked up): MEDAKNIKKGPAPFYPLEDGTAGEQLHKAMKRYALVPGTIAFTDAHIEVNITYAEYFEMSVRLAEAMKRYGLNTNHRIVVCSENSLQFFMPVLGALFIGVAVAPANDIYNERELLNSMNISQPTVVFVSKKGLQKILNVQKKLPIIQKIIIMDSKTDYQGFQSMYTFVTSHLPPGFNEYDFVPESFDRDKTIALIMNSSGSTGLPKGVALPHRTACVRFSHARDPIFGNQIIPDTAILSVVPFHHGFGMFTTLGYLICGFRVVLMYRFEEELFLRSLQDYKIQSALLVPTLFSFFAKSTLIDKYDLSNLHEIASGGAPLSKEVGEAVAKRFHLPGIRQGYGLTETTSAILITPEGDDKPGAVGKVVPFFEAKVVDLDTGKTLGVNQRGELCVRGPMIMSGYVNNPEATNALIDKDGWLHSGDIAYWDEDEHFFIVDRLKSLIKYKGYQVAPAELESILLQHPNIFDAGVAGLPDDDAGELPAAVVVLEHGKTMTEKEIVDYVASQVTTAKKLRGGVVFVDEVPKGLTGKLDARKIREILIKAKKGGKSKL
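qHTS concentration-response profiling: light output of P. pyralis luciferase with luciferin and 10 uM ATP, imidazole buffer pH 7.2. Read by luminescence after 8-min room-temperature incubation.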
* marks the source's active call; other numbers are inactive results; i = inactive; ? = inconclusive; . = no result shown; [ ] = dose if it differs, or a comment. Shown are actives, neighbours in structure and some others; about 2.5% of the full set was active somewhere. Unless noted, % is scaled to controls: 0 for no effect and ±100 for the full control effect; potency is read from the fitted curve at half-maximal effect.

SMILES | Bst PK mod | Luciferase inh
Cc1c(CCC(=O)O)c(=O)oc2cc(O)ccc12 | . | 0.8%
Cc1cc(NC(=O)c2oc3ccccc3c2C)ccc1-n1cnnn1 | i | 10µM*
N=C1C(c2nc(-c3ccc(Cl)cc3)cs2)=C(O)CN1CCCN1CCOCC1 | 4.46* | -10.3%
Cc1nc2cc(Cl)ccc2n1CCO | >57 | -1.1%
COc1cc(OC)cc(C(=O)Nc2ccc(-n3cnnn3)c(C)c2)c1 | >57 | -22.4%
CC(=O)c1c(C)[nH]c(C(=O)NC2=NCCS2)c1C | >57 | -5.0%
FC(F)(F)c1cccc(OCCOCCn2cncn2)c1 | >57 | -0.3%
O=C(Nc1ccc2c(c1)OCCO2)c1ccc(Br)o1 | ? | 5.01µM*
COc1ccccc1OCCn1c(CO)nc2ccccc21 | >57 | -4.0%
COc1ccccc1Nc1nc(-c2cccs2)cs1 | . | 12.6µM*
Cc1ccc(N=Nc2c(O)c3ccccc3[nH]c2=O)c(S(=O)(=O)N(C)C)c1 | . | 3.16µM*
CCOC(=O)c1ccccc1NC(=O)Cn1cnc2c1c(=O)n(C)c(=O)n2C | . | 0.4%
N#Cc1cccc(NC(=O)c2ccccc2C(=O)O)c1 | . | 0.5%
Cc1cc(NC(=O)c2cc(C)on2)n(-c2ccccc2)n1 | >57 | -0.6%
O=C(O)CSc1ccc2ccccc2n1 | >11.4 | 1.6%
CC(=O)Nc1ccc(S(=O)(=O)N2CCN(C(=O)CCC3CCCC3)CC2)cc1 | . | -0.1%
C=CCSc1nc(C)c(CC=C)c(=O)[nH]1 | >25.6 | 0.6%[25.5 µM]
CN(C)c1nc(Nc2ccc(Cl)cc2)nc(OCC#N)n1 | 1.74* | 2.2%
COc1ccc(NC(=O)CCN2CCC(C)CC2)cc1 | . | 0.3%
CCn1c(C)nc2cc(-c3nc4n(n3)Cc3ccccc3-4)ccc21 | 0.0948* | 0.0501µM*
O=C(Nc1sccc1C(=O)NCc1ccco1)c1cccnc1 | . | 3.9%
CCN(C(=O)COc1ccccc1)c1nnc(-c2cccnc2)s1 | >57 | 1.6%
CSC1=NC2(CCCCC2)C2=C(CCCC2)N1 | >57 | 3.1%
O=C(Cn1ncc2ccccc21)N1CCc2ccccc21 | . | -0.1%
O=C(NCCc1csc(-c2cccnc2)n1)c1cccs1 | . | -16.5%
SMILES | Bst PK mod | Luciferase inh
Cc1cccc(NC(=O)C2CCN(S(=O)(=O)c3cccc4nsnc34)CC2)n1 | ? | 2.3%
O=C(NC1=NCCS1)c1cccc(S(=O)(=O)N2CCCCC2)c1 | >57 | 0.4%
O=C(Nc1ccc2c(c1)OCCO2)c1c(F)c(F)c(F)c(F)c1F | >57 | 1.3%
Fc1ccc(-c2nc3n(n2)Cc2ccccc2-3)cc1 | 2.51* | 3.98µM*
O=C1c2ccccc2N[C@H](c2cc(Cl)cc(Cl)c2O)N1CCc1ccccn1 | . | 1.1%[11.4 µM]
CCN(CC)S(=O)(=O)c1ccc2c(c1)nc(SCn1nnc3ccccc3c1=O)n2CC | >57 | 2.8%
CCCC(=O)Nc1ccc(NC(=O)c2ccccn2)cn1 | . | 20µM*
CN(C)c1ccc(-c2nc(N(C)C)c3ccccc3n2)cc1 | . | -6.7%[2.29 µM]
c1cc(-c2nnc(-c3ccncc3)o2)ccn1 | . | 1.8%
O=C(CC(Nc1ccccc1)C(=O)O)c1ccccc1 (centres undefined) | 10.4* | 12.6µM*
Cc1ccc(-n2nnnc2SCc2nnc(-c3ccccc3Br)o2)cc1 | >57 | -0.8%
CCn1c(/N=C/c2c[nH]c3ccccc23)nc2ccccc21 | 2.69* | 3.98µM*
Cc1c(/C(O)=C2/C(=O)C(=O)N(CCN3CCOCC3)C2c2cccs2)cnn1-c1ccccc1 (centres undefined) | . | 12.6µM*
CCCCCCn1cc(C(=O)O)c(=O)c2ccccc21 | >11.4 | 1.3%[25.5 µM]
c1coc(-c2nnc(-c3ccc4c(c3)OCO4)o2)c1 | . | 10µM*
CCCN1C(=O)/C(=C2\SC(N3CCCCC3)=NC2=O)c2ccccc21 | ? | 15.8µM*
CC(C)(C)C1CCC(=O)C(C2(O)C(=O)Nc3ccccc32)C1 (centres undefined) | >57 | 2.6%
Cc1cc(C(=O)CN2C(=O)c3ccccc3C2=O)c(C)n1Cc1cccs1 | 11.3* | 7.94µM*
COc1ccc(NC(=O)C2CCN(S(=O)(=O)c3cccc4cccnc34)CC2)cc1OC | . | 2.9%
CCn1nnc(NC(=O)c2ccc(-c3ccc(Cl)cc3)o2)n1 | 6.5* | -17.9%
CC(C)C(=O)Nc1ccc(-c2nc3cccnc3o2)cc1 | . | 5.01µM*
COc1cc(CC(=O)N2CCc3ccccc32)cc(OC)c1OC | >57 | 1.7%
O=C(NC1CCCCCCC1)c1ccc2c(c1)OCO2 | . | 15.8µM*
Clc1ccc(-n2ncc3c(NCc4ccccn4)ncnc32)cc1 | ? | -3.8%[25.5 µM]
COC(=O)c1sccc1NC(=O)c1c(C)cc(=O)oc1C | >25.6 | -1.9%[25.5 µM]
CCCCNC(=O)c1cc(-c2ccc(OC)cc2)on1 | >57 | -6.2%
Cc1c(-c2nc(N)nc(Nc3ccccc3)n2)oc2ccccc12 | ? | 25.1µM*
CCOC(=O)c1ccc(NC(=O)c2ccc3c(c2)OCO3)cc1 | >57 | -14.3%
O=C(Nc1ccc(CN2CCCCC2)cc1)c1ccc2c(c1)OCO2 | >57 | -20.4%
